This note sets out measurements from publication PMC11006913.

What all share (assay): PBM; 200 nM protein, PBS
Common to all, as to conditions: dsDNA, one strand shown

One test deals with T1, VENTX (Homo sapiens, UniProt O95231 78-163).
T1 sequence: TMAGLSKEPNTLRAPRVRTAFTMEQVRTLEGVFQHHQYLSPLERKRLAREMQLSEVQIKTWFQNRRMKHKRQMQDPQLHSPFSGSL

Test [1] has as its target HOXA7 (Homo sapiens, UniProt P31268 116-202).
For test [2], the target named is HOXB6 (Homo sapiens, UniProt P17509 132-218, K202E).
Test [3] addresses HOXA2 (Homo sapiens, UniProt O43364 129-215, R185K).
A further test concerns the target VAX1 (Homo sapiens, UniProt Q5SQQ9 86-172).
Test [4] deals with HOXA2 (Homo sapiens, UniProt O43364 129-215, Y150S).
In test [5] the target is HOXA7 (Homo sapiens, UniProt P31268 116-202, W177C).
In test [6] the target is HOXA2 (Homo sapiens, UniProt O43364 129-215).
Test [7] concerns the target HOXB6 (Homo sapiens, UniProt P17509 132-218).
For test [8], the target named is HOXB9 (Homo sapiens, UniProt P17482 171-250, T197M).
Test [9] addresses HOXC9 (Homo sapiens, UniProt P31274 178-260, K195R).
The target in test [10] is T2, PAX4 (Homo sapiens, UniProt O43316 9-242).
T2 sequence: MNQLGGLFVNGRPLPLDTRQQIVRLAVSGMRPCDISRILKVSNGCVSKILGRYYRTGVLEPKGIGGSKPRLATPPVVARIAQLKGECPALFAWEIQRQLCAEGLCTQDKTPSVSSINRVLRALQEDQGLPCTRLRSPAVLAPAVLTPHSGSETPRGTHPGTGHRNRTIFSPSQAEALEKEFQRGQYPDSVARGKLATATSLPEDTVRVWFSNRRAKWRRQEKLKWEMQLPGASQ

In test [11] the target is HOXB9 (Homo sapiens, UniProt P17482 171-250).
Test [12] has as its target HOXC9 (Homo sapiens, UniProt P31274 178-260, R193K).
Test [13] has as its target HOXB9 (Homo sapiens, UniProt P17482 171-250, R186Q).
Test [14] deals with T3, PAX4 (Homo sapiens, UniProt O43316 9-242, R227W).
T3 sequence: T2 sequence with R219W

Test [15] has as its target HOXC10 (Homo sapiens, UniProt Q9NYD6 254-340).
Test [16] concerns the target HOXC10 (Homo sapiens, UniProt Q9NYD6 254-340, K271E).
For test [17], the target named is HOXC9 (Homo sapiens, UniProt P31274 178-260, R222W).

Changes are numbered by the printed parent chain.

Sequence of HOXA7 (Homo sapiens, UniProt P31268 116-202, W177C) (P31268 116-202 W177C): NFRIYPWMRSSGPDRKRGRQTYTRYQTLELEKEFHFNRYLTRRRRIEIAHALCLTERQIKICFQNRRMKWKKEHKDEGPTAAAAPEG
Sequence of HOXA2 (Homo sapiens, UniProt O43364 129-215) (O43364 129-215): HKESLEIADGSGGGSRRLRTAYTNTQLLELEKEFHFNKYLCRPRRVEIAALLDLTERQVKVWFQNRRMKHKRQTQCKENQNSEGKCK
Sequence of HOXA2 (Homo sapiens, UniProt O43364 129-215, R185K) (O43364 129-215 R185K): as the sequence (O43364 129-215) above, with R57K counted along it
Sequence of VAX1 (Q5SQQ9 86-172): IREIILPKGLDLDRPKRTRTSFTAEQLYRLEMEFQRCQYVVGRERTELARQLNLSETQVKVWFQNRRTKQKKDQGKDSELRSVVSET
Sequence of HOXB6 (Homo sapiens, UniProt P17509 132-218, K202E) (P17509 132-218 K202E): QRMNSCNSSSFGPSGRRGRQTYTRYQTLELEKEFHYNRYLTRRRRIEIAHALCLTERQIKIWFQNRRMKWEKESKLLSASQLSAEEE
Sequence of HOXB6 (Homo sapiens, UniProt P17509 132-218) (P17509 132-218): as the sequence (P17509 132-218 K202E) above, with E71K counted along it
Sequence of HOXA2 (Homo sapiens, UniProt O43364 129-215, Y150S) (O43364 129-215 Y150S): as the sequence (O43364 129-215) above, with Y22S counted along it
Sequence of HOXA7 (Homo sapiens, UniProt P31268 116-202) (P31268 116-202): as the sequence (P31268 116-202 W177C) above, with C62W counted along it
Sequence of HOXB9 (Homo sapiens, UniProt P17482 171-250, T197M) (P17482 171-250 T197M): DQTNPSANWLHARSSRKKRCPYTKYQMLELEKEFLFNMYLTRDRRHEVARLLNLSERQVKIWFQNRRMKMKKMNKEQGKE
Sequence of HOXC10 (Homo sapiens, UniProt Q9NYD6 254-340, K271E) (Q9NYD6 254-340 K271E): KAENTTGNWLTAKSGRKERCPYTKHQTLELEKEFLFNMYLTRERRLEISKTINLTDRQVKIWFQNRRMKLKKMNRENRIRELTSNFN
Sequence of HOXB9 (Homo sapiens, UniProt P17482 171-250, R186Q) (P17482 171-250 R186Q): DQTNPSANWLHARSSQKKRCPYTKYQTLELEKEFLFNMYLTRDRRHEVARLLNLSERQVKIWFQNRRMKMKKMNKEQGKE
Sequence of HOXB9 (Homo sapiens, UniProt P17482 171-250) (P17482 171-250): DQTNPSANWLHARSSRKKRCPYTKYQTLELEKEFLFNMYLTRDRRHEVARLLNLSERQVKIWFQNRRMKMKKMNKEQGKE
Sequence of HOXC9 (Homo sapiens, UniProt P31274 178-260, R193K) (P31274 178-260 R193K): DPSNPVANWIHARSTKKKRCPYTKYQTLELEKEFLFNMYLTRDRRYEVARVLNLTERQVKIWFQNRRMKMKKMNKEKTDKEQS
Sequence of HOXC9 (Homo sapiens, UniProt P31274 178-260, R222W) (P31274 178-260 R222W): as the sequence (P31274 178-260 R193K) above, with K16R, R45W counted along it
Sequence of HOXC10 (Homo sapiens, UniProt Q9NYD6 254-340) (Q9NYD6 254-340): as the sequence (Q9NYD6 254-340 K271E) above, with E18K counted along it
Sequence of HOXC9 (Homo sapiens, UniProt P31274 178-260, K195R) (P31274 178-260 K195R): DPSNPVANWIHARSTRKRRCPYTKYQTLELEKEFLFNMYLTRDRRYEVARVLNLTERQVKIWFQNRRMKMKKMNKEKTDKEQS

For the sequence CAATTAAG, the binding signal with VENTX was 12.5 upbm affinity estimate (log intensity, higher = more binding, comparable within an allelic series); with HOXA7 [1], 11.5 upbm affinity estimate (log intensity, higher = more binding, comparable within an allelic series); with HOXB6 [2], 9.95 upbm affinity estimate (log intensity, higher = more binding, comparable within an allelic series); with HOXA2 [3], 13 upbm affinity estimate (log intensity, higher = more binding, comparable within an allelic series); with VAX1 it was 13 upbm affinity estimate (log intensity, higher = more binding, comparable within an allelic series); with HOXA2 [4], 10.7 upbm affinity estimate (log intensity, higher = more binding, comparable within an allelic series). For the same sequence, the binding signal in the test with HOXA7 [5] was 8.83 upbm affinity estimate (log intensity, higher = more binding, comparable within an allelic series); with HOXA2 [6], 12.2 upbm affinity estimate (log intensity, higher = more binding, comparable within an allelic series); with HOXB6 [7], 11.8 upbm affinity estimate (log intensity, higher = more binding, comparable within an allelic series).
As to AAATTAAT, the binding signal was 10.1 upbm affinity estimate (log intensity, higher = more binding, comparable within an allelic series) in the test with HOXB9 [8]; 12.6 upbm affinity estimate (log intensity, higher = more binding, comparable within an allelic series) in the test with HOXC9 [9]; 11.3 upbm affinity estimate (log intensity, higher = more binding, comparable within an allelic series) with HOXA7 [1]; 12.4 upbm affinity estimate (log intensity, higher = more binding, comparable within an allelic series) with PAX4 [10]; 10.1 upbm affinity estimate (log intensity, higher = more binding, comparable within an allelic series) with HOXB6 [2]; 11.8 upbm affinity estimate (log intensity, higher = more binding, comparable within an allelic series) in the test with HOXB9 [11]. The binding signal was 12.5 upbm affinity estimate (log intensity, higher = more binding, comparable within an allelic series) with HOXC9 [12]; 12.7 upbm affinity estimate (log intensity, higher = more binding, comparable within an allelic series) with VAX1; 11.5 upbm affinity estimate (log intensity, higher = more binding, comparable within an allelic series) with HOXB9 [13]; 11.1 upbm affinity estimate (log intensity, higher = more binding, comparable within an allelic series) with PAX4 [14]; 8.83 upbm affinity estimate (log intensity, higher = more binding, comparable within an allelic series) with HOXA7 [5]; 11.8 upbm affinity estimate (log intensity, higher = more binding, comparable within an allelic series) with HOXB6 [7].
Turning to CAATTATC, the binding signal with HOXA7 [1] is 11.2 upbm affinity estimate (log intensity, higher = more binding, comparable within an allelic series); in the test with HOXB6 [2] it was 9.98 upbm affinity estimate (log intensity, higher = more binding, comparable within an allelic series); with HOXA2 [3] it was 13 upbm affinity estimate (log intensity, higher = more binding, comparable within an allelic series); with HOXA2 [4], 10.9 upbm affinity estimate (log intensity, higher = more binding, comparable within an allelic series); in the test with HOXA7 [5] it was 8.91 upbm affinity estimate (log intensity, higher = more binding, comparable within an allelic series); with HOXA2 [6] it was 12.1 upbm affinity estimate (log intensity, higher = more binding, comparable within an allelic series). In addition, in the test with HOXB6 [7], the binding signal was 11.6 upbm affinity estimate (log intensity, higher = more binding, comparable within an allelic series).
In the case of GTAATTGA, the binding signal with HOXA7 [1] is 11.2 upbm affinity estimate (log intensity, higher = more binding, comparable within an allelic series); with HOXA2 [3], 12.9 upbm affinity estimate (log intensity, higher = more binding, comparable within an allelic series); in the test with VAX1, 12.8 upbm affinity estimate (log intensity, higher = more binding, comparable within an allelic series); in the test with HOXA2 [4], 10.7 upbm affinity estimate (log intensity, higher = more binding, comparable within an allelic series); with HOXA7 [5], 8.88 upbm affinity estimate (log intensity, higher = more binding, comparable within an allelic series); with HOXA2 [6], 12.1 upbm affinity estimate (log intensity, higher = more binding, comparable within an allelic series).
In the case of CTAATTGA, the binding signal is 12.8 upbm affinity estimate (log intensity, higher = more binding, comparable within an allelic series) in the test with VENTX; 12.2 upbm affinity estimate (log intensity, higher = more binding, comparable within an allelic series) with PAX4 [10]; 13.4 upbm affinity estimate (log intensity, higher = more binding, comparable within an allelic series) with HOXA2 [3]; 13.5 upbm affinity estimate (log intensity, higher = more binding, comparable within an allelic series) with VAX1; 10.7 upbm affinity estimate (log intensity, higher = more binding, comparable within an allelic series) with PAX4 [14]; 10.6 upbm affinity estimate (log intensity, higher = more binding, comparable within an allelic series) with HOXA2 [4]. In addition, the binding signal in the test with HOXA2 [6] is 12.6 upbm affinity estimate (log intensity, higher = more binding, comparable within an allelic series).
With CAATTATG, the binding signal is 9.97 upbm affinity estimate (log intensity, higher = more binding, comparable within an allelic series) with HOXB6 [2] and 11.7 upbm affinity estimate (log intensity, higher = more binding, comparable within an allelic series) with HOXB6 [7].
As to CCCCGGCG, the binding signal with HOXC10 [15] was 9.87 upbm affinity estimate (log intensity, higher = more binding, comparable within an allelic series); in the test with HOXB6 [2], 9.01 upbm affinity estimate (log intensity, higher = more binding, comparable within an allelic series); in the test with HOXC10 [16] it was 10 upbm affinity estimate (log intensity, higher = more binding, comparable within an allelic series); with HOXB6 [7], 9 upbm affinity estimate (log intensity, higher = more binding, comparable within an allelic series).
In the case of CCAATTAA, the binding signal with HOXB9 [8] is 10 upbm affinity estimate (log intensity, higher = more binding, comparable within an allelic series); with VENTX, 12.9 upbm affinity estimate (log intensity, higher = more binding, comparable within an allelic series); with HOXA7 [1] it was 11.5 upbm affinity estimate (log intensity, higher = more binding, comparable within an allelic series); in the test with PAX4 [10], 12.3 upbm affinity estimate (log intensity, higher = more binding, comparable within an allelic series); with HOXB6 [2], 10 upbm affinity estimate (log intensity, higher = more binding, comparable within an allelic series); with HOXA2 [3] it was 13.1 upbm affinity estimate (log intensity, higher = more binding, comparable within an allelic series). The binding signal was 11.9 upbm affinity estimate (log intensity, higher = more binding, comparable within an allelic series) with HOXC10 [16]; 13 upbm affinity estimate (log intensity, higher = more binding, comparable within an allelic series) with VAX1; 11.4 upbm affinity estimate (log intensity, higher = more binding, comparable within an allelic series) in the test with HOXB9 [13]; 11.1 upbm affinity estimate (log intensity, higher = more binding, comparable within an allelic series) with HOXC9 [17]; 11 upbm affinity estimate (log intensity, higher = more binding, comparable within an allelic series) with PAX4 [14]; 10.8 upbm affinity estimate (log intensity, higher = more binding, comparable within an allelic series) with HOXA2 [4]. Also, the binding signal is 8.83 upbm affinity estimate (log intensity, higher = more binding, comparable within an allelic series) with HOXA7 [5]; 12.2 upbm affinity estimate (log intensity, higher = more binding, comparable within an allelic series) with HOXA2 [6]; 11.9 upbm affinity estimate (log intensity, higher = more binding, comparable within an allelic series) with HOXB6 [7].
Consider ACTAATTG, for which the binding signal with VENTX is 12.9 upbm affinity estimate (log intensity, higher = more binding, comparable within an allelic series); with PAX4 [10] it was 12.1 upbm affinity estimate (log intensity, higher = more binding, comparable within an allelic series); with HOXA2 [3], 13.3 upbm affinity estimate (log intensity, higher = more binding, comparable within an allelic series); with VAX1, 13.3 upbm affinity estimate (log intensity, higher = more binding, comparable within an allelic series); with PAX4 [14], 10.8 upbm affinity estimate (log intensity, higher = more binding, comparable within an allelic series); with HOXA2 [4], 10.8 upbm affinity estimate (log intensity, higher = more binding, comparable within an allelic series). Further, the binding signal in the test with HOXA2 [6] is 12.4 upbm affinity estimate (log intensity, higher = more binding, comparable within an allelic series).
Turning to AATTAACA, the binding signal in the test with HOXB9 [8] was 9.97 upbm affinity estimate (log intensity, higher = more binding, comparable within an allelic series); with VENTX, 12.4 upbm affinity estimate (log intensity, higher = more binding, comparable within an allelic series); in the test with HOXA7 [1], 11.3 upbm affinity estimate (log intensity, higher = more binding, comparable within an allelic series); with PAX4 [10], 12.5 upbm affinity estimate (log intensity, higher = more binding, comparable within an allelic series); with HOXB6 [2] it was 10 upbm affinity estimate (log intensity, higher = more binding, comparable within an allelic series); with HOXA2 [3] it was 13.1 upbm affinity estimate (log intensity, higher = more binding, comparable within an allelic series). The binding signal was 12.9 upbm affinity estimate (log intensity, higher = more binding, comparable within an allelic series) with VAX1; 11.2 upbm affinity estimate (log intensity, higher = more binding, comparable within an allelic series) with PAX4 [14]; 11 upbm affinity estimate (log intensity, higher = more binding, comparable within an allelic series) with HOXA2 [4]; 8.91 upbm affinity estimate (log intensity, higher = more binding, comparable within an allelic series) with HOXA7 [5]; 12.2 upbm affinity estimate (log intensity, higher = more binding, comparable within an allelic series) with HOXA2 [6]; 11.7 upbm affinity estimate (log intensity, higher = more binding, comparable within an allelic series) with HOXB6 [7].
For ATAATTGA, the binding signal with HOXB9 [8] was 9.97 upbm affinity estimate (log intensity, higher = more binding, comparable within an allelic series); with HOXA7 [1] it was 11.2 upbm affinity estimate (log intensity, higher = more binding, comparable within an allelic series); with HOXB6 [2], 10 upbm affinity estimate (log intensity, higher = more binding, comparable within an allelic series); with HOXA7 [5], 8.94 upbm affinity estimate (log intensity, higher = more binding, comparable within an allelic series); in the test with HOXB6 [7], 11.7 upbm affinity estimate (log intensity, higher = more binding, comparable within an allelic series).
